The values below come from PubChem BioAssay (EPA / NIEHS).

Read-out in test [1]: Intercellular Adhesion Molecule 1 (ICAM1), ICAM1 (gene 3383)
In words: BSK_BE3C_ICAM1: BioMAP Diversity Plus: BE3C Assay for Intercellular Adhesion Molecule 1 (ICAM1) Biomarker Activity (AID 2284278).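 Also: cell-surface ICAM-1 protein level quantified by ELISA.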 The following applies: primary human bronchial epithelial cells. The procedure, abridged:
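Measured by ELISA: ICAM-1 expressed by primary human bronchial epithelial cells 24 h after compound treatment, with upward-direction fitting versus DMSO vehicle.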

Read-out in test [2]: Interleukin-8 (IL8), CXCL8 (gene 3576)
In words: BSK_BE3C_IL8: BioMAP Diversity Plus: BE3C Assay for Interleukin-8 (IL8) Biomarker Activity (AID 2284280). The following applies: primary human bronchial epithelial cells. The procedure, abridged: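 Primary human bronchial epithelial cells (BE3C system) exposed 24 h; IL-8 measured by ELISA and fitted in positive direction versus DMSO. Overt cytotoxicity assessed by SRB total-protein staining in parallel cultures.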

Read-out in test [3]: KRT18 (gene 3875)
Nature of the test: BSK_BE3C_Keratin818: BioMAP Diversity Plus: BE3C Assay for Keratin 818 Biomarker Activity (AID 2284282). The following applies: primary human bronchial epithelial cells. The procedure, abridged: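 BE3C: human bronchial epithelial primary cells, 24 h exposure, Keratin 8/18 ELISA; DMSO = negative control/baseline; cytotoxicity by parallel SRB stain (0.1% SRB after 10% TCA fixation, 560 nm).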

Read-out in test [4]: Matrix Metallopeptidase 9 (MMP9), MMP9 (gene 4318)
Nature of the test: BSK_BE3C_MMP9: BioMAP Diversity Plus: BE3C Assay for Matrix Metallopeptidase 9 (MMP9) Biomarker Activity (AID 2284283). To be noted: primary human bronchial epithelial cells. The procedure, abridged: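 Human primary bronchial epithelial cells exposed 24 h to compound. MMP9 quantified by ELISA. SRB total-protein staining of parallel cultures assesses cytotoxicity. Positive-direction fit relative to DMSO.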

Read-out in test [5]: Plasminogen activator inhibitor-1 (PAI1), SERPINE1 (gene 5054)
In words: BSK_CASM3C_PAI1: BioMAP Diversity Plus: CASM3C Assay for Plasminogen activator inhibitor-1 (PAI1) Biomarker Activity (AID 2284284).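 Also: PAI-1 protein level measured by ELISA 24 h after dosing.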 To be noted: primary human coronary artery smooth muscle cells.

Read-out in test [6]: Monocyte Chemoattractant Protein-1 (MCP1), CCL2 (gene 6347)
Nature of the test: BSK_hDFCGF_MCP1: BioMAP Diversity Plus: hDFCGF Assay for Monocyte Chemoattractant Protein-1 (MCP1) Biomarker Activity (AID 2284285). The following applies: primary human foreskin fibroblasts. Put shortly:
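Human foreskin fibroblasts (hDFCGF system) were exposed to compound and secreted MCP-1 was measured by ELISA after 24 hours. Activity was fitted relative to DMSO. Cytotoxicity was checked by SRB total-protein staining in parallel cultures.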

Read-out in test [7]: Intercellular Adhesion Molecule 1 (ICAM1), ICAM1 (gene 3383)
In words: BSK_hDFCGF_ICAM1: BioMAP Diversity Plus: hDFCGF Assay for Intercellular Adhesion Molecule 1 (ICAM1) Biomarker Activity (AID 2284287). The following applies: primary human foreskin fibroblasts. The procedure, abridged:
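Primary human foreskin fibroblasts (hDFCGF system) dosed with chemical; ICAM-1 quantified by ELISA at 24 h relative to DMSO. Parallel SRB total-protein staining to assess overt cytotoxicity.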

Read-out in test [8]: TIMP metallopeptidase inhibitor 2 (TIMP2), TIMP2 (gene 7077)
In words: BSK_hDFCGF_TIMP2: BioMAP Diversity Plus: hDFCGF Assay for TIMP metallopeptidase inhibitor 2 (TIMP2) Biomarker Activity (AID 2284289). To be noted: primary human foreskin fibroblasts. Put shortly: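 Primary human foreskin fibroblasts in the hDFCGF system, dosed for 24 h; TIMP-2 level measured by ELISA, fitted in the positive direction against DMSO; cytotoxicity checked in parallel by sulforhodamine B total protein staining.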

Read-out in test [9]: urokinase Plasminogen Activator (uPA), PLAU (gene 5328)
In words: BSK_BF4T_uPA: BioMAP Diversity Plus: BF4T Assay for urokinase Plasminogen Activator (uPA) Biomarker Activity (AID 2284275). The following applies: primary human bronchial epithelial cells with fibroblasts. Put shortly:
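Co-culture of human bronchial epithelial cells and dermal fibroblasts; uPA quantified by ELISA 24 hours after dosing, fitted relative to DMSO. Parallel SRB total-protein staining assessed overt cytotoxicity.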

Read-out in test [10]: Matrix Metallopeptidase 9 (MMP9), MMP9 (gene 4318)
In words: BSK_BF4T_MMP9: BioMAP Diversity Plus: BF4T Assay for Matrix Metallopeptidase 9 (MMP9) Biomarker Activity (AID 2284276). The following applies: primary human bronchial epithelial cells with fibroblasts. Put shortly: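 Co-culture of human bronchial epithelial cells and dermal fibroblasts dosed for 24 h; MMP-9 quantified by ELISA and fitted upward versus DMSO. Cytotoxicity monitored in parallel cultures by SRB total-protein staining at the biomarker time point.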

Read-out in test [11]: Interleukin-8 (IL8), CXCL8 (gene 3576)
Nature of the test: BSK_IMphg_IL8: BioMAP Diversity Plus: IMphg Assay for Interleukin-8 (IL8) Biomarker Activity (AID 2284277). To be noted: primary human endothelial cells with macrophages. Put shortly:
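Co-culture of human venular endothelial cells and macrophages exposed to chemicals for 24 h; IL-8 quantified by ELISA and compared against the DMSO baseline, with SRB total-protein staining in parallel cultures for cytotoxicity.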

Read-out in test [12]: Vascular cell adhesion molecule 1 (VCAM1), VCAM1 (gene 7412)
Nature of the test: BSK_IMphg_VCAM1: BioMAP Diversity Plus: IMphg Assay for Vascular cell adhesion molecule 1 (VCAM1) Biomarker Activity (AID 2284286). The following applies: primary human endothelial cells with macrophages. Put shortly: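 Human venular endothelial cells co-cultured with macrophages; VCAM-1 quantified by ELISA 24 h after dosing, fitted in the positive direction against DMSO. Cytotoxicity was checked in parallel cultures by SRB total-protein staining (0.1% SRB after 10% TCA fixation, 560 nm).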

Read-out in test [13]: CD40, CD40 (gene 958)
Nature of the test: BSK_IMphg_CD40: BioMAP Diversity Plus: IMphg Assay for CD40 Biomarker Activity (AID 2284288). The following applies: primary human endothelial cells with macrophages. The procedure, abridged:
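Venular endothelial cells co-cultured with macrophages (human primary), CD40 measured by ELISA 24 h after dosing. Positive-direction fit vs DMSO baseline; cytotoxicity tracked by SRB total-protein staining in parallel cultures.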

Read-out in test [14]: Interleukin-1 alpha (IL1a), IL1A (gene 3552)
In words: BSK_IMphg_IL1a: BioMAP Diversity Plus: IMphg Assay for Interleukin-1 alpha (IL1a) Biomarker Activity (AID 2284290). To be noted: primary human endothelial cells with macrophages. The procedure, abridged: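 Human venular endothelial cells co-cultured with macrophages, IMphg system. IL-1α is measured by ELISA 24 h after dosing and fitted in the positive direction against DMSO. Cytotoxicity is assessed by SRB staining of parallel cultures.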

Read-out in test [15]: E-selectin (Homo sapiens) (UniProt P16581)
Nature of the test: BSK_IMphg_ESelectin: BioMAP Diversity Plus: IMphg Assay for Eselectin Biomarker Activity (AID 2284291). To be noted: primary human endothelial cells with macrophages. Put shortly:
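Human venular endothelial cell–macrophage co-culture, E-selectin measured by ELISA 24 h after chemical dosing. Signal fitted in the positive direction against DMSO as negative control and baseline.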

The nature of test [16]: BSK_IMphg_SRB: Viability Assessment in the BioMAP Diversity Plus: IMphg Assay (AID 2284292).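 Also: measured one day after compound addition.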 To be noted: primary human endothelial cells with macrophages. The procedure, abridged:
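Human venular endothelial cells with macrophages, 24 h after chemical dosing; total protein by 0.1% SRB staining after 10% TCA fixation, read at 560 nm. Positive-direction fitting versus DMSO baseline.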

Read-out in test [17]: Macrophage colony-stimulating factor (MCSF), CSF1 (gene 1435)
Nature of the test: BSK_IMphg_MCSF: BioMAP Diversity Plus: IMphg Assay for Macrophage colony-stimulating factor (MCSF) Biomarker Activity (AID 2284293). To be noted: primary human endothelial cells with macrophages. The procedure, abridged: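 Co-culture of human venular endothelial cells and macrophages, 24 hours of chemical exposure. M-CSF quantified by ELISA, with parallel SRB total-protein staining for cytotoxicity; activity fitted relative to DMSO.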

Read-out in test [18]: Interleukin-10 (IL10), IL10 (gene 3586)
Nature of the test: BSK_IMphg_IL10: BioMAP Diversity Plus: IMphg Assay for Interleukin-10 (IL10) Biomarker Activity (AID 2284294). The following applies: primary human endothelial cells with macrophages. The procedure, abridged: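 Human venular endothelial cells cocultured with macrophages, dosed 24 h; IL-10 measured by ELISA, activity relative to DMSO. Cytotoxicity assessed in parallel cultures by sulforhodamine B total-protein staining.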

A short description of test [19]: BSK_IMphg_SRB.Mphg: Macrophage Viability Assessment in the BioMAP Diversity Plus: IMphg Assay (AID 2284295). To be noted: primary human endothelial cells with macrophages. Put shortly:
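Venular endothelial cells co-cultured with macrophages, read 24 h after dosing. Total protein measured by 0.1% SRB staining after 10% TCA fixation, absorbance at 560 nm. Fitted in positive direction against DMSO baseline.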

Test [20] in a line: IUF_NPC2c_oligodendrocyte_migration_120hr: Leibniz Research Institute for Environmental Medicine (IUF) 120-hour Neural Progenitor Cell Migration Assay for Oligodendrocyte Migration (NPC2c) (AID 2284297).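 Also: O4-positive oligodendrocyte migration distance divided by radial glia migration distance.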 The procedure, abridged: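 Human fetal neural progenitor spheres (0.3 mm) are plated on poly-D-lysine/laminin in N2 differentiation medium and exposed for 120 h, with half-medium renewal at day 3. Oligodendrocyte (O4+) migration distance comes from ICC imaging, normalised to radial glia migration.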

Where “and” joins values, the source holds several entries; their conditions need not be identical. Identical values can stand only once. More than one record can exist for a structure, and the calls need not agree. Calls of active or inactive are those of the source. The calls were made as follows: active = hit-call score of the fitted dose curve at least 0.9, where 1 is the maximum; inactive = score below 0.9.

Chain of E-selectin (Homo sapiens) (P16581 whole entry, looked up): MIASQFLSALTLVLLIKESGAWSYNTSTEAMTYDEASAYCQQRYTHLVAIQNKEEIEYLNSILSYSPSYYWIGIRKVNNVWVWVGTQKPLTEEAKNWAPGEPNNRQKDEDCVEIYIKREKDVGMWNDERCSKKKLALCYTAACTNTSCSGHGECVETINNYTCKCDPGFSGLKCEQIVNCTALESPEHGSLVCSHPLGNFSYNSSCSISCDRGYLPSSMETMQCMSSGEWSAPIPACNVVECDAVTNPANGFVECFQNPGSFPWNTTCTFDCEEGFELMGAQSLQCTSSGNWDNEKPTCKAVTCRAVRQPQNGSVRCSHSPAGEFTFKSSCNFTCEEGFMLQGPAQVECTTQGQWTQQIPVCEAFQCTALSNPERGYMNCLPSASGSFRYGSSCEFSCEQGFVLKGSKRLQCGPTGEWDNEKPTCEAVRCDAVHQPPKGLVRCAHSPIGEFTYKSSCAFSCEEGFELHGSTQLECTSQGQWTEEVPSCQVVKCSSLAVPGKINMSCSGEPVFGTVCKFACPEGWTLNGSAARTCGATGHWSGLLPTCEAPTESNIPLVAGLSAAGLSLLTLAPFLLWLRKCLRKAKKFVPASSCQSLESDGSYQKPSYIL

As for `CC(C)CCCC(C)(C)O`, the outcome in test [1], in test [2], in test [3], in [4], in test [5] and in test [6] was inactive. Further, the outcome in [7] and in test [8] was inactive.

In the case of `CCn1cc(C(=O)O)c(=O)c2ccc(C)nc21`, the outcome in test [1], in test [2], in test [3], in test [4], in test [5] and in test [6] was inactive. The result in test [7] and in [8] was inactive.

In the case of `C=C(C)C(=O)OCCC(F)(F)C(F)(F)C(F)(F)C(F)(F)C(F)(F)C(F)(F)C(F)(F)C(F)(F)F`, the outcome in test [9], in test [10], in test [11], in test [1], in test [2] and in test [3] was inactive. Further, the result in test [4], in test [5], in test [6], in [12], in [7] and in test [13] was inactive. Also, the outcome in test [8], in [14], in [15], in [16], in test [17] and in [18] was inactive. Also, the result in test [19] was inactive. In test [13], the AC50 (usually the concentration giving half of the maximal activity seen) is 2.53 µM (active).

On to `O=C(O)C(F)(F)C(F)(F)C(F)(F)C(F)(F)C(F)(F)C(F)(F)C(F)(F)C(F)F`, for which the outcome in [9], in [10], in test [11], in [1], in [2] and in test [3] was inactive. The result in test [4], in [5], in test [6], in [12], in test [7] and in [13] was inactive. For the same compound, the result in test [8], in [14], in test [15], in test [16], in [17] and in [19] was inactive. For the same compound, the concentration at half-maximal activity (AC50) in test [18] is 47.1 µM (active) and 57.5 µM (active).

Turning to `N[C@@H](CCC(=O)O)C(=O)O`, in [20], the result was inactive.

As to `CC(=O)c1ccc(C)cc1`, the result in test [1], in test [2], in test [3], in test [4], in test [5] and in test [6] was inactive. The result in [7] and in test [8] was inactive.

Consider `O=C(O)C(F)(F)OC(F)(F)C(F)(F)OC(F)(F)C(F)(F)C(F)(F)C(F)(F)F`, for which the outcome in [9], in test [10], in test [11], in test [1], in test [2] and in test [3] was inactive. Also, the outcome in test [4], in [5], in test [6], in test [12], in [7] and in test [13] was inactive. For the same compound, the result in test [8], in test [14], in test [15], in [16], in test [17] and in test [19] was inactive. In addition, the AC50 in [13] is 30 µM (active); in [18] it was 46.5 µM (active) and 49.5 µM (active).

Regarding `CCCO[Si](OCCC)(OCCC)OCCC`, the result in test [1], in test [2], in test [3], in test [4], in test [5] and in test [6] was inactive. Moreover, the outcome in test [7] and in test [8] was inactive.
